Measurements: article PMC4336329 (PLoS ONE, 2015)
The whole screen tested about 310,000 compounds, of which about 2,200 (0.71%) showed an effect of 50% or more. The effect is printed as a negative number. Only a selection was taken, and strong results are over-represented in it overall.

The compounds below were run against human ether-à-go-go-related gene (hERG) potassium channel (human, UniProt Q12809) (assay: primary screen, population patch clamp on CHO cells stably expressing hERG; higher = less effect of the substance).
human ether-à-go-go-related gene (hERG) potassium channel, sequence (Q12809 whole entry, looked up): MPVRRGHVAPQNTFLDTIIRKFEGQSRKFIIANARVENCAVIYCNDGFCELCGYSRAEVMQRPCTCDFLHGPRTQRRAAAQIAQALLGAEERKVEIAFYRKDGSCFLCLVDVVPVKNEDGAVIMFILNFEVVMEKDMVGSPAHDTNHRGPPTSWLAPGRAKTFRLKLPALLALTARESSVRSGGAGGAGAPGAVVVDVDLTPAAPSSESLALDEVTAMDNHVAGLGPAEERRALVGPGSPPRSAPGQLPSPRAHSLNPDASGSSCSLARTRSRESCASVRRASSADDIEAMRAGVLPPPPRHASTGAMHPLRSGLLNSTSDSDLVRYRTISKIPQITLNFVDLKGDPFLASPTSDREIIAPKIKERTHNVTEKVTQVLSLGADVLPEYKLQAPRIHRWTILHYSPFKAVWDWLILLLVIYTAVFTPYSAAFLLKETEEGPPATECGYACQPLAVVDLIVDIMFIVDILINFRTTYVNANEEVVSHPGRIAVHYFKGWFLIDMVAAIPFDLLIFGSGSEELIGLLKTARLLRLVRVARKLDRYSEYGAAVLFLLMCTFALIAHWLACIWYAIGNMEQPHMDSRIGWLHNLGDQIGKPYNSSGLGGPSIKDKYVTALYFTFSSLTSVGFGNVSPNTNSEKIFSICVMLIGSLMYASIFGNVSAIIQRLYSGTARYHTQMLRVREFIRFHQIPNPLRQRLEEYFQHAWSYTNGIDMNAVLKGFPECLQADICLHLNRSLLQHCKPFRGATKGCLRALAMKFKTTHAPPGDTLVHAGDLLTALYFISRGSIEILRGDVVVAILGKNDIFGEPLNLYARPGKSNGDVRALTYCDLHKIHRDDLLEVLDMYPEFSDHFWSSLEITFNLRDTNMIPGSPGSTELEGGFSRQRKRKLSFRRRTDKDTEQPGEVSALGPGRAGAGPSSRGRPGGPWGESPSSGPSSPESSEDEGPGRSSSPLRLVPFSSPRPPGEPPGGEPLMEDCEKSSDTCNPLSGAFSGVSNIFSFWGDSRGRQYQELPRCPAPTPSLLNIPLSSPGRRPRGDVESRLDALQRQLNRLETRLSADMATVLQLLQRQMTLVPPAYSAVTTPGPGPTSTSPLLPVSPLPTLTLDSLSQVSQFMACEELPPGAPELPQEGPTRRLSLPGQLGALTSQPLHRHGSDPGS

Row | Structure (SMILES) | hERG current change (%, negative = inhibition) at 1uM [%]
1 | COC(=O)c1ccc(CNC(=O)COc2ccccc2Br)o1 | 12.4
2 | Cc1ccc(NC(=O)CN(c2ccc(Cl)cc2)S(=O)(=O)c2cc([N+](=O)[O-])ccc2Cl)cc1 | 7.07
3 | CN(Cc1ccc(-n2cccn2)cc1)Cc1cn(C)nc1-c1ccccc1F | -63.5
4 | N=c1c(C(=O)NCc2ccc(F)cc2)cc2c(=O)n3ccccc3nc2n1CCCN1CCOCC1 | -91.8
5 | COc1nc(-c2ccccc2)ccc1-c1noc(-c2cccs2)n1 | 0.091
6 | C=CCn1c(=N)c(C(=O)NCCCOC)cc2c(=O)n3ccccc3nc21 | -22.3
7 | Cc1ccc(C(=O)Oc2coc(CSc3nnc(NC(=O)c4cccs4)s3)cc2=O)cc1 | 13.4
8 | COc1ccc(-n2cc(CNC3CCC(O)CC3)c(-c3cccc(F)c3)n2)cc1 (stereo not drawn) | 4.86
9 | COC(CNC(=O)c1ccc2c(c1)ncn2-c1ccc(F)c(F)c1)OC | -5.49
10 | COc1ccc(NS(=O)(=O)c2cccc(C(=O)N3CCCC(C)C3)c2)cc1 (stereo not drawn) | 3.3
11 | Cc1cc(C)c[n+](CC(=O)c2ccccc2)c1.[Br-] | 20.1
12 | CCN1CCN(c2oc(COc3ccc(Cl)cc3)nc2C#N)CC1 | -79.3
13 | NC(=O)CSc1nnc(CNc2ccc(F)cc2)n1CC1CCCO1 (stereo not drawn) | -1.77
14 | CCCCOC(=O)c1nc(Cl)c(Cl)c(N)c1Cl | 12
15 | OCCOCCn1c(C2CCCN2c2nc(-c3ccc(F)cc3)cs2)nc2cc(Cl)c(Cl)cc21 (stereo not drawn) | -0.144
16 | O=C(CN(Cc1ccccc1)S(=O)(=O)c1ccc(Cl)cc1)NCC1CCCO1 (stereo not drawn) | 3.41
17 | O=C1CCN(CCc2ccccc2)CCN1[C@H](COc1ccccc1)c1ccccc1 | -82.8
18 | COc1ccc(-n2cc(CNC3CCOCC3)c(-c3cccc(F)c3)n2)cc1 | -1.28
19 | COC(=O)CCCNS(=O)(=O)c1ccc2ccccc2c1 | 10.7
20 | OCC1(CCOc2ccccc2)CCN(Cc2cccn2-c2ncccn2)CC1 | -82.4
21 | O=C(CN1CCN(Cc2ccccc2)CC1)Nc1ccc(Cl)cn1 | -70
22 | CN1CCN(c2ccc([N+](=O)[O-])cc2NC(=O)c2ccco2)CC1 | -22.4
23 | CCOC(=O)C(OC(=O)c1sc(=S)n(C)c1C)C(C)=O (stereo not drawn) | 18
24 | Cc1ccsc1C(=O)C1CCCN(Cc2ccn[nH]2)C1 (stereo not drawn) | 9.05
25 | COc1cc(NC(=S)N2CCN(C)CC2)cc(OC)c1 | 14.3
26 | Fc1ccc(-n2cc(CNCCc3ccncc3)c(-c3ccccc3Cl)n2)cc1 | -3.18
27 | O=C(Nc1ccccc1F)N(CCCN1CCOCC1)Cc1cc2cc3c(cc2[nH]c1=O)OCCO3 | 9.36

Row | Structure (SMILES) | hERG current change (%, negative = inhibition) at 1uM [%]
28 | CC(=O)c1cccc(OCC(O)CNCCc2ccc(Cl)cc2)c1 (stereo not drawn) | 10.6
29 | COc1ccc(CNC(=O)CCC(=O)N2CC(C)Oc3ccccc32)cc1 (stereo not drawn) | -0.874
30 | Cn1c(SCCCC(=O)c2ccc(F)cc2)nnc1-c1ccncc1 | -38.5
31 | Cc1ccccc1OCC(O)CN1CCN(c2ccc(Cl)cc2)CC1 (stereo not drawn) | -58.2
32 | Cc1cc(/C([O-])=C(/C(=S)Nc2ccccc2)[n+]2ccccc2)c(C)n1-c1ccccc1 | 9.1
33 | O=C(C1CC(=O)N(c2ccccc2)C1)N1CCN(c2ccc(F)cc2)CC1 (stereo not drawn) | -8.63
34 | COCCc1ncc(CN2CCC(C(=O)Nc3ccc(-n4cccn4)cc3)CC2)cn1 | -5.56
35 | O=C(NCc1ccco1)C(=O)NCC1OCCCN1S(=O)(=O)c1ccc(F)cc1 (stereo not drawn) | 10
36 | COc1ccccc1CNC(=O)CN1CCC(NC(=O)c2ccccc2F)CC1.Cl | 1.06
37 | CCCCN(C)C(=O)C1CCN(Cc2ccc(OCc3ccccc3)cc2)CC1.O=C(O)C(=O)O | -55.7
38 | O=C(O)C(=O)O.O=C(c1ccccc1)c1ccc(OCCCN2CCCC2)cc1 | -29.9
39 | COc1ccc(CNn2c(-c3cccc(C)c3)nc3ccccc3c2=O)cc1OC | -54.8
40 | COc1ccccc1S(=O)(=O)Cc1ccc(C(=O)NCCN2CCCC2)o1 | 14.2
41 | CCCCNC(=S)Nc1ccc2nc3n(c(=O)c2c1)CCCCC3 | -24.7
42 | CCc1c(C)c2c(C)[nH]nc2oc1=O | 10.5
43 | CC1CCCN(CCCOc2ccc([N+](=O)[O-])cc2)C1.O=C(O)C(=O)O (stereo not drawn) | -77.4
44 | Cc1cc(C)cc(NC(=S)NC2CC3CCCC(C2)N3CC(C)C)c1 (stereo not drawn) | 11.3
45 | CCC(CC)NC(=O)Nc1ccccc1C | 11.5
46 | O=C(CCN1C(=O)C2C3CCC(C3)C2C1=O)Nc1cccc(Cl)c1 (stereo not drawn) | 4.67
47 | Cc1ccc2nc(NCCO)nc(-c3ccccc3)c2c1 | 1.36
48 | Cc1ccccc1OCC(O)CN1CCN(CCN2C(=O)c3cccc4cccc(c34)C2=O)CC1 (stereo not drawn) | -17.3
49 | COc1nccc(-c2ccc(F)cc2)c1C#N | 16.9
50 | CC[n+]1c(/C=C/C=C/N(C(C)=O)c2ccccc2)sc2cc(OC)ccc21.[I-] | 7.77
51 | CN(C(=O)c1cccs1)c1ccc(OCC(=O)N2CCC(C(N)=O)CC2)cc1 | 25.6
52 | CCO[C@@H]1OC(C(=O)N2CCN(Cc3ccc4c(c3)OCO4)CC2)=C[C@H](c2ccc(C(F)(F)F)cc2)[C@H]1CCCO | 3.44
53 | O=C(CSc1ccc2nnc(-c3ccccn3)n2n1)Nc1ccc2c(c1)OCCO2 | -2.96
54 | CCOC(=O)C1(CCc2ccccc2)CCN(C2CCSCC2)CC1 | -80.7
